A short description of assay [1]: binders of probe aFSTL3 on microarray, primary screen, stem cell growth factor project, biochemical, small-molecule microarray, fluorescence 635/667 (AID 1064).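 Note: measures binding of the biotinylated anti-FSTL3 antibody to printed compounds.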 As to conditions: higher = more signal.
The nature of assay [2]: binders from COS7 lysate, DM2A8 probe, primary screen, torsin A project, cell lysate, small-molecule microarray, fluorescence 635/667 (AID 1065). The conditions noted are these: higher = more signal, COS7 lysate expressing mutant human TOR1A.
A short description of assay [3]: binders of probe aFGF2 on microarray, primary screen, stem cell growth factor project, biochemical, small-molecule microarray, fluorescence 635/667 (AID 1067).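 Note: measures binding of biotinylated aFGF2 protein to printed compounds on slides; z-score merges feature fluorescence and signal-to-noise across triplicate slides.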 The conditions noted are these: higher = more signal.
Assay [4] can be described thus: binders of probe aFGF10 on microarray, primary screen, stem cell growth factor project, biochemical, small-molecule microarray, fluorescence 635/667 (AID 1071).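 Note: score merges 667 nm spot intensity and signal to noise from triplicate slides.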 As to conditions: higher = more signal.
For assay [5], the target named is Neurogenic locus notch homolog protein 2 (Homo sapiens) (UniProt Q04721). As to the kind of experiment: Notch2 binders on small-molecule microarrays, primary screen, biochemical, small-molecule microarray, 635 nm fluorescence, stem cell growth factors (AID 1073). The conditions noted are these: Notch2 binding, higher = more signal.
In assay [6] the target is Pro-neuregulin-1, membrane-bound isoform (Homo sapiens) (UniProt Q02297). As to the kind of experiment: NRG1 binders on small-molecule microarrays, primary screen, psychiatric disease protein project, biochemical, small-molecule microarray, fluorescence 635/667 (AID 1075).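 Note: score combines 667 nm spot fluorescence with signal to noise.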 As to conditions: NRG1 binding, 635 nm fluorescence, higher = more signal.
Assay [7] concerns Neuregulin-1 EGF-like domain. As to the kind of experiment: binders of neuregulin-1 EGF-like domain, primary screen, biochemical, small-molecule microarray, 635 nm fluorescence (AID 1081).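 Note: binding of the protein to compounds printed on small-molecule microarray slides.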 As to conditions: small-molecule microarray binding, higher = more signal.
Assay [8] can be described thus: FRG1 promoter luciferase signal modulators, primary screen, FRG1 inhibition for FSHD, cell-based, C2C12 myotubes, firefly/Renilla luciferase, luminescence (AID 1084). As to conditions: higher = more signal, called active from +8 up or from −8 down.
A short description of assay [9]: binders of probe aFST on microarray, primary screen, stem cell growth factor project, biochemical, small-molecule microarray, fluorescence 635/667 (AID 1086).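 Note: score merges 667 nm fluorescence with signal-to-noise of each printed compound spot.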 The conditions noted are these: higher = more signal.
The nature of assay [10]: binders of probe aHhip on microarray, primary screen, stem cell growth factor project, biochemical, small-molecule microarray, fluorescence 635/667 (AID 1087).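 Note: score merges spot fluorescence at 667nm with spot signal to noise ratio.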 The conditions noted are these: higher = more signal.

Activity calls are given as the source filed them.

This is an account of results in PubChem BioAssay.

Chain of Pro-neuregulin-1, membrane-bound isoform (Homo sapiens) (Q02297 whole entry, looked up, the tested form may be a part, canonical isoform): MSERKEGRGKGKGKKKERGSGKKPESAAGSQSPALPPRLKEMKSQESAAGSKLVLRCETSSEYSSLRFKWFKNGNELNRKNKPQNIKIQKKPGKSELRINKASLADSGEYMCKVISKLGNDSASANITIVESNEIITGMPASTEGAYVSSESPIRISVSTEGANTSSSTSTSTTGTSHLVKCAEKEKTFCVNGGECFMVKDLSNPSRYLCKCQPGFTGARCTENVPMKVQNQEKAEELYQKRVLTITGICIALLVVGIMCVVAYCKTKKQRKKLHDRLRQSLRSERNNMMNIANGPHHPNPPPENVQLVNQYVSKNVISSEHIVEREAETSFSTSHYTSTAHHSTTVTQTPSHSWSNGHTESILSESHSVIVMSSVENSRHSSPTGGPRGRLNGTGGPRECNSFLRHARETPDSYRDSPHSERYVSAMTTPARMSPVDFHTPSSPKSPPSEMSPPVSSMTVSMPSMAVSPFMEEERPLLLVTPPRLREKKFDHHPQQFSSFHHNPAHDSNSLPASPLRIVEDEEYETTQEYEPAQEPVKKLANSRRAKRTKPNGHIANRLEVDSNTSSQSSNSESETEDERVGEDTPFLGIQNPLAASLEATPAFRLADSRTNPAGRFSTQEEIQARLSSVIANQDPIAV
Chain of Neurogenic locus notch homolog protein 2 (Homo sapiens) (Q04721 whole entry, looked up, canonical isoform): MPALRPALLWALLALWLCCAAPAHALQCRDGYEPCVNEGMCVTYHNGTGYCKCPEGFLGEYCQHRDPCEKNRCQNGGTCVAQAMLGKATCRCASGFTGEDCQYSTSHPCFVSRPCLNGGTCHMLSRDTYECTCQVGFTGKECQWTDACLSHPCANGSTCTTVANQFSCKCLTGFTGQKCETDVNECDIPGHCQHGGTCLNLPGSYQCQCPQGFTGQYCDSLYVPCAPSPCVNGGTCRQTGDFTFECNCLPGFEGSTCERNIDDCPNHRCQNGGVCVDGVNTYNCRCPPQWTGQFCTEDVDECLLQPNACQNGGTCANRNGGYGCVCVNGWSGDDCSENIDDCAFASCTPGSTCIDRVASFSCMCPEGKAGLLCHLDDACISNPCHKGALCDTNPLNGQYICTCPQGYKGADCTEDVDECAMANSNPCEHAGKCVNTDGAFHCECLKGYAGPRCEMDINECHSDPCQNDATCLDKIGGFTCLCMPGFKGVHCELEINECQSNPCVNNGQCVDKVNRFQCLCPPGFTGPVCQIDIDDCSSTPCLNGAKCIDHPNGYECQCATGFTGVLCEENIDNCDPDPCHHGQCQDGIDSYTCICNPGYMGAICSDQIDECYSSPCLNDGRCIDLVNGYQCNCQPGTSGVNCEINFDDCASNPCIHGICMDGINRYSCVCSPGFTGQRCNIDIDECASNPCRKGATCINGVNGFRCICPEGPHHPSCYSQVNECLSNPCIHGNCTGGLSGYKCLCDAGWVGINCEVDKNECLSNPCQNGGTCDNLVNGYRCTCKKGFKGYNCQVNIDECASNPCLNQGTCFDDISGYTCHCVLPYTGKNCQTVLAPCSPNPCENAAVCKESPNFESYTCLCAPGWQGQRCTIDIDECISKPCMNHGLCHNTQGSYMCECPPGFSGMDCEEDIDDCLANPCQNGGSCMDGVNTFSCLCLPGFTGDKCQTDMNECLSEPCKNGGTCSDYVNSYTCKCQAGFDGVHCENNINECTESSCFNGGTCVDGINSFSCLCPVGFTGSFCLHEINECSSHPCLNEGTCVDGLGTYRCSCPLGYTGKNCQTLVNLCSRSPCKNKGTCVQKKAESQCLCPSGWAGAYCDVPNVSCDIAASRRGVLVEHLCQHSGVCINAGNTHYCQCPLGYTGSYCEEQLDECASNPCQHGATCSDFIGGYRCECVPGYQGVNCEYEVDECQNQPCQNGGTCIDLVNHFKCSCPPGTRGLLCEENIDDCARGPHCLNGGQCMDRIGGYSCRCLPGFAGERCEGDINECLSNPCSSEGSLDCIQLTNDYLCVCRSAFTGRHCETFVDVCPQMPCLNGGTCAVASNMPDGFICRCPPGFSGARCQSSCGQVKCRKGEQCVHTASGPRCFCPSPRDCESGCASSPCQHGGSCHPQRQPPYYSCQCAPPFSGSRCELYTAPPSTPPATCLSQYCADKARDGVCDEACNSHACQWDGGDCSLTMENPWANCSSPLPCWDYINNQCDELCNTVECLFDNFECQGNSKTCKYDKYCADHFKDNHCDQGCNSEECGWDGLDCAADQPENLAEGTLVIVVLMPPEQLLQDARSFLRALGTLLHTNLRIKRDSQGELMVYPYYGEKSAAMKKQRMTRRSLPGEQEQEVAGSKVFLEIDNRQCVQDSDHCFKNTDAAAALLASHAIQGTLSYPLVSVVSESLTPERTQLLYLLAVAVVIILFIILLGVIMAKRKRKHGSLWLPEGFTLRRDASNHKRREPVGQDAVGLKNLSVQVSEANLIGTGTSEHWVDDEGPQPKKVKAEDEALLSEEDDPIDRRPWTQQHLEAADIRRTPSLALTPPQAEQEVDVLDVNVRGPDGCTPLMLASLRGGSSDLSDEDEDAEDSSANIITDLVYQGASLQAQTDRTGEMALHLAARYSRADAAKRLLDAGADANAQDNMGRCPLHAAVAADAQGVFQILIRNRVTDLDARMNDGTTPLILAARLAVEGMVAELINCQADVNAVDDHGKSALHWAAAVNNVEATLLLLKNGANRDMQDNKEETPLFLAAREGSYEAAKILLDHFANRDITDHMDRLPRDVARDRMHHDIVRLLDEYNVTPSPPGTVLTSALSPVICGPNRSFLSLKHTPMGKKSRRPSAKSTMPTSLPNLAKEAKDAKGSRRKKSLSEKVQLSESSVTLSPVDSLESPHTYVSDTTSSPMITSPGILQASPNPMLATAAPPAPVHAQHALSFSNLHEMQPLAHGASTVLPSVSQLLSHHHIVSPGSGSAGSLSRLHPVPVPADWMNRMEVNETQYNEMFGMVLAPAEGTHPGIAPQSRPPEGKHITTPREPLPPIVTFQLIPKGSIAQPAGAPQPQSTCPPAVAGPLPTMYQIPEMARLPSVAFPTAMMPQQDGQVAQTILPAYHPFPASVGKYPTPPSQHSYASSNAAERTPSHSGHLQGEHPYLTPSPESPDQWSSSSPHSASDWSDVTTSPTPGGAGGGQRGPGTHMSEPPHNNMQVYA

With `CCOC(=O)C[C@H]1[C@H](OC(=O)c2cc3ccccc3oc2=O)[C@@H](NC(=O)CC(C)C)c2cc(OCCCO)ccc2N1C(=O)c1ccc2ccccc2n1`, the composite z-score in [1] was -0.444; in [2], 0.304; in assay [3] it was -0.132; in [4], 0.945; in [5], 1.09; in [6], 0.594. Also, the composite z-score is 1.1 in [7], 0.252 in assay [9] and -0.199 in assay [10]. Besides, the z-score in [8] is 0.159 (inactive).

Regarding `CCCN1C(=O)[C@@]2(Cc3ccccc31)N=C(c1ccc(OCCCO)cc1)O[C@H]2c1ccccc1`, the composite z-score in [1] was 0.654; in [2] it was 0.27; in assay [3] it was -0.0909; in assay [4], 0.181; in assay [5], 0.697; in [6], 1.55. For the same molecule, the composite z-score in assay [7] was 1.21; in [9], 0.193; in [10], -0.0852. For the same molecule, in [8], the z-score is -1.35 (inactive).

Consider `O=C1CS(=O)(=O)C(c2cccc([N+](=O)[O-])c2)N1c1ccccc1` (stereo not given), for which the composite z-score in assay [1] came out at 0.63; in assay [2], 1.79; in [3], 0.467; in [4], 0.446; in assay [5], 0.936; in assay [6], 1.66. The composite z-score was determined as 1.19 in assay [7], 0.822 in assay [9] and 1.56 in assay [10]. In addition, the z-score in assay [8] is -0.997 (inactive).

Turning to `CN1C2C=C(CCCO)C(C3C(=O)N(C(N)=O)C(=O)C32)C1C1CC1` (stereo not given), the composite z-score in [1] was -0.263; in [2] it was 0.416; in [3] it was -0.0959; in [4], -0.148; in assay [5] it was -0.536; in assay [6] it was 0.0343. The composite z-score was 0.949 in assay [7], -0.57 in assay [9] and 0.0274 in assay [10]. Moreover, the z-score in [8] is 0.397 (inactive).

With `[N-]=[N+]=Nc1ccccc1C[C@]1(C(=O)N2CCOCC2)COC(c2ccc(OCCCO)cc2)=N1`, the composite z-score in assay [1] was -0.0495; in [2], 0.713; in assay [3], -0.0442; in assay [4] it was 0.261; in assay [5] it was 1.35; in [6], 1.38. Moreover, the composite z-score in [7] is 1.19; in assay [9], 1.28; in [10], -0.0617. Also, the z-score in assay [8] is 1.71 (inactive).

`C[C@@H]1NC(=O)[C@@H](Cc2ccccc2)NC(=O)[C@@]23C(=O)N[C@@H](Cc4ccccc4)C2[C@H](C)[C@@]2(C)O[C@H]2C3/C=C/C/C=C\CNC1=O` (stereo not given in full): the composite z-score in assay [1] is -0.285; in assay [2], 1.13; in assay [3] it was -0.149; in [4], -0.211; in [5], -0.787; in [6], -0.235. Also, the composite z-score in assay [7] is 0.305; in [9], -0.263; in [10], -0.249. In [8], the z-score is -0.323 (inactive).

As to `Cc1cc(C)c(C(O)C2C=CC3C(=O)N(c4ccccc4)C(=O)C3N2Nc2ccccc2F)c(C)c1` (stereo not given), the composite z-score in assay [1] was -0.0327; in assay [2], -0.437; in assay [3], -0.01; in [4] it was -0.0495; in assay [5], 0.565; in assay [6] it was 1.07. Further, the figures for the composite z-score in [7], in assay [9] and in assay [10] were 1.09, 0.439 and 0.0854, respectively. Further, the z-score in assay [8] is 0.717 (inactive).

Turning to `CCOC(=O)C[C@H]1[C@H](OC(=O)c2ccc(C(=O)c3ccccc3)cc2)[C@@H](NC(=O)c2ccc3ccccc3n2)c2cc(OCCCO)ccc2N1C(=O)Cc1ccc(OC)cc1`, the composite z-score in [1] was -0.379; in assay [2], 0.123; in [3], -0.0807; in assay [4] it was 0.289; in [5], 0.599; in assay [6], 0.252. For the same molecule, the figures for the composite z-score in [7], in assay [9] and in assay [10] were -0.261, 0.121 and 0.0501, respectively. For the same molecule, the z-score in assay [8] was 0.673 (inactive).

As for `Cc1ccc(S[C@]2(C(=O)NC(C)C)CC(=O)N(Cc3cc(C(F)(F)F)cc(C(F)(F)F)c3)[C@@H]2c2ccc(CO)cc2)cc1`, the composite z-score in assay [1] was 0.0795; in [2], -0.662; in assay [3], -0.145; in assay [4] it was -0.898; in [5], -1.08; in assay [6] it was 0.624. Besides, the figures for the composite z-score in assay [7], in [9] and in assay [10] were 0.644, -0.803 and -0.236, respectively. Further, in assay [8], the z-score is 0.237 (inactive).

For `Cc1ccccc1C(O)C1C=CC2C(=O)NC(=O)C2N1Nc1ccccn1` (stereo not given), the composite z-score is 0.888 in [1]; 0.127 in [2]; -0.129 in [3]; 0.0133 in assay [4]; 0.135 in assay [5]; 0.401 in assay [6]. The composite z-score in assay [7] was -0.0441; in assay [9] it was -0.0817; in [10] it was -0.134. Further, the z-score in [8] is 1.08 (inactive).

Regarding `COc1cccc(C)c1NC(=O)O[C@H]1[C@H](OC(=O)Nc2ccc3c(c2)OCO3)[C@@H](OC(=O)Nc2ccc3c(c2)OCO3)[C@@H](OC)O[C@@H]1CO`, the composite z-score is -0.0021 in assay [1]; 0.893 in assay [2]; 0.121 in [3]; 1.07 in assay [4]; 1.65 in assay [5]; -0.0548 in assay [6]. Besides, the composite z-score in [7] was 1.07; in assay [9], 1.17; in [10], 0.0243. Further, the z-score in assay [8] is 6.28 (inactive).

With `C=CC[C@@H](OC(=O)Nc1ccc(SC)cc1)c1ccc(O)c(F)c1`, the composite z-score is 0.401 in assay [1]; 0.601 in [2]; -0.0729 in assay [3]; 0.165 in assay [4]; -0.131 in [5]; 1.7 in assay [6]. Further, the figures for the composite z-score in [7], in assay [9] and in assay [10] were 1.21, -0.277 and -0.0645, respectively. Also, in assay [8], the z-score is 6.7 (inactive).

As to `CC[C@@H]1C=C(C(=O)O)[C@H](c2ccccc2)N1S(=O)(=O)c1ccc(C)cc1`, the composite z-score in [1] came out at 0.262; in assay [2], 0.577; in assay [3], 0.0663; in [4], 0.829; in [5], 1.53; in assay [6], 1.19. For the same molecule, the figures for the composite z-score in [7], in assay [9] and in assay [10] were 1.38, 0.635 and -0.0296, respectively. Also, the z-score in [8] was -1.24 (inactive).

As for `CCOC(=O)C[C@H]1[C@H](OC(=O)c2ccc(C(=O)c3ccccc3)cc2)[C@@H](NC(=O)c2ccc(-c3ccccc3)cc2)c2cc(OCCCO)ccc2N1C(=O)Cc1ccc(OC)cc1`, the composite z-score was -0.258 in [1]; -0.0676 in [2]; -0.0364 in assay [3]; 0.034 in assay [4]; 0.618 in assay [5]; 0.486 in [6]. In addition, the results for the composite z-score in assay [7], in [9] and in [10] were -0.228, 0.765 and 0.0976, respectively. The z-score in assay [8] was -0.111 (inactive).

On to `COCCCNC(=O)[C@@]1(Sc2ccc(C)cc2)CC(=O)N(C2Cc3ccccc3C2)[C@@H]1c1ccc(CO)cc1`, for which the composite z-score was 0.667 in assay [1]; -1.94 in assay [2]; -0.16 in assay [3]; -0.459 in assay [4]; -1.12 in assay [5]; 1.47 in assay [6]. Also, the composite z-score is 1.32 in assay [7], -0.213 in assay [9] and -0.164 in assay [10]. Further, the z-score in [8] was -1.11 (inactive).

In the case of `N#Cc1ccc(NN2C(C(O)c3ccc(Br)cc3)C=CC3C(=O)N(c4ccccc4)C(=O)C32)cc1` (stereo not given), the composite z-score in [1] amounted to 1.36; in assay [2], 0.288; in assay [3], 0.254; in [4] it was 0.73; in assay [5], 1.58; in assay [6] it was 1.74. For the same molecule, the results for the composite z-score in assay [7], in assay [9] and in assay [10] were 0.976, 0.907 and -0.182, respectively. The z-score in assay [8] is -2.87 (inactive).

Turning to `O=C(c1ccccc1)N1C(=O)[C@]2(Cc3ccccc31)N=C(c1ccc(OCCCO)cc1)O[C@@H]2c1ccccc1`, the composite z-score in assay [1] was -0.203; in [2], -0.0033; in assay [3] it was -0.061; in assay [4] it was 0.821; in [5] it was 0.562; in assay [6], 1.61. Further, the composite z-score was found to be 1.3 in [7], 0.313 in [9] and 0.252 in assay [10]. For the same molecule, the z-score in [8] was -1.76 (inactive).

Consider `[N-]=[N+]=Nc1ccccc1C[C@]1(C(=O)NCCN2CCOCC2)COC(c2ccc(OCCCO)cc2)=N1`, for which the composite z-score in assay [1] is 0.295; in assay [2], 1.26; in assay [3], -0.27; in assay [4], -0.0786; in [5], 0.722; in assay [6], 1.55. In addition, the composite z-score in assay [7] is 1.39; in [9], 0.143; in assay [10] it was -0.0994. The z-score in assay [8] was 0.706 (inactive).
